ELG1 DNA repair = blocks ELG1-dependent DNA repair in HEK293T cells | HEK293T ELG1-luciferase reporter, luminescence, 16 h; DNA damage induced by 5-fluorouridine | Potency, µM (top dose mostly 46.1 µM), inactives show top-dose activity change, negative = inhibition, actives largely listed as inhibitors | actives 2.3% (n = 330,000); further: nearly all actives have a fitted effect of over 55% in size
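5-Fluorouridine DNA damage + compound/DMSO, 2,000 cells/well, 16 h, 37 °C/5% CO2. ONE-Glo, 30 min RT, luminescence. Readout = decrease in reporter signal.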
RORg inh = inhibitors of mouse ROR gamma transcriptional activity; actives 5.4% (n = 310,000); Drosophila S2 Gal4-RORgamma UAS-luciferase reporter, 20 h; Potency, µM (titrated, usually from 53.6 µM), inactives show top-dose activity change, negative = inhibition, actives largely listed as inhibitors; further: nearly all actives have a fitted effect of over 60% in size
Target sequence (P51450 whole entry, looked up, the tested form may be a part): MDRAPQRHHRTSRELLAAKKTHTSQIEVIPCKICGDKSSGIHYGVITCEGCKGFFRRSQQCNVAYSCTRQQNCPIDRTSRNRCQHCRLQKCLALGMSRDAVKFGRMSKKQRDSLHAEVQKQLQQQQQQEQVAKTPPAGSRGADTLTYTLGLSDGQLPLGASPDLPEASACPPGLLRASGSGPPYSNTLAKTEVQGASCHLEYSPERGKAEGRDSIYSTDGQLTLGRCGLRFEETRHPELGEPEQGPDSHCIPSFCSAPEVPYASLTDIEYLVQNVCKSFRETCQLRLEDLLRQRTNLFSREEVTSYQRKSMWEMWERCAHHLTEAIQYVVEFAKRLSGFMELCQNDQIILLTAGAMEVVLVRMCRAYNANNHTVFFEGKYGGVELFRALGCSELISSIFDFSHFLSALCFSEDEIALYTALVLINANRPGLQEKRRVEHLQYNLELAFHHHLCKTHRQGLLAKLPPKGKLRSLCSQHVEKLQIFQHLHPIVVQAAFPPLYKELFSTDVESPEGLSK
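In this cell-based reporter format, copper sulfate (700 uM final) drives Gal4–ROR gamma fusion expression from a metallothionein promoter in Drosophila Schneider cells; compounds preincubated 1 hr, reporter read after 20 hr at ambient temperature.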
Gal4-VP16 FLuc = counter-screen for ROR gamma inhibitors: Gal4-VP16 reporter. Drosophila S2 Gal4-VP16 UAS-luciferase, luminescence, 20 h. Potency, µM (titrated, usually from 53.6 µM), without a hit: at the highest dose activity, negative = inhibition, usual class: inhibitors. actives 3.5% (n = 310,000);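 further: Gal4-VP16 expression switched on by copper sulfate through the metallothionein promoter; nearly all actives have a fitted effect of over 50% in size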
TDP1 cell noCPT = qHTS for Inhibitors of human tyrosyl-DNA phosphodiesterase 1 (TDP1): qHTS in cells in absence of CPT. DT40 Tdp1-/- hTDP1 cells, no CPT, ATP luminescence, 48 h. Potency, µM (top dose mostly 46.2 µM), inactives show at the highest dose activity change, negative = growth inhibition, actives largely listed as inhibitors. actives 15% (n = 420,000); further: nearly all actives have a fitted effect of over 55% in size
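Chicken DT40 Tdp1-/- cells stably complemented with human TDP1 were seeded at 400 cells/well with DMSO in place of 20 nM camptothecin. After compound pinning, cells grew at least 48 hr at 37 °C; viability read by CellTiter-Glo luminescence.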
TDP1 cell CPT = DT40-hTDP1 cell growth loss with CPT | actives 12% (n = 420,000) | Potency, µM (top dose mostly 46.2 µM), for inactives: at the top dose activity change, negative = growth inhibition, most hits filed as inhibitors | chicken DT40 Tdp1-/-;hTDP1 cells + 20 nM CPT, ATP luminescence, 48 h | AID 686979; further: nearly all actives have a fitted effect of over 55% in size
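Chicken DT40 Tdp1-/- cells complemented with human TDP1, 400 cells/well, exposed to compounds plus 20 nM camptothecin for at least 48 h at 37 C; viability read as ATP content by CellTiter-Glo luminescence.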
ALOX12 inh = blocks human arachidonate 12S-lipoxygenase; purified 12hLO, xylenol orange hydroperoxide absorbance; actives 1.1% (n = 580,000); Potency, µM (titrated, usually from 108 µM), for the others: at the top dose activity change, negative = inhibition, usual class: inhibitors; AID 1671190; P18054
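Hydroperoxide product was detected by ferrous iron/xylenol orange as the 573 to 405 nm absorbance ratio. Arachidonic acid at 40 uM (final) was turned over for 30 min at room temperature by 150 nM human 12hLO, pH 7.0 Hepes buffer, after 15 min compound preincubation.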
An asterisk follows results filed as active; i = inactive; ? = inconclusive; / = no result given; [ ] = dose if it differs, or a comment. The list is not random: actives were taken first. Their share in the collection is about 15%. The call rests on the fitted dose curve; in most records, active means well fitted curve in the direction sought with a large enough effect; inconclusive means small, poorly fitted or top-dose-only effect, or another doubt; inactive means no such curve, though single readings can be large; an effect the other way counts as inactive or inconclusive. On the % scale 0 is the no-effect control and ±100 the full control effect; potency means the concentration at half of the fitted maximal effect.

SMILES	ELG1 DNA repair	RORg inh	Gal4-VP16 FLuc	TDP1 cell noCPT	TDP1 cell CPT	ALOX12 inh
Brc1cccc(/C=N/Nc2ccc3ccccc3c2)c1	/	/	/	/	/	5.62µM*
CN=c1sc2ccccc2n1CC(O)COc1ccccc1 (centres undefined)	-11.1%	-12.0%	3.2%	18.4µM*	?	22.1%
CCc1cc2c(NCC(=O)O)ncnc2s1	8.1%	6.8%	2.7%	?	-3.0%	0.0%
CCn1c(SCC(=O)N=Nc2c(O)[nH]c3ccccc23)nnc1-c1ccc(C(C)(C)C)cc1	15.8%	-11.1%	-5.4%	/	/	/
OC1(C2(O)CC(c3ccccc3)ON2)CCCCC1 (centres undefined)	-2.5%	?	11.5%	18.4µM*	?	0.0%
CCC(=O)OC1(C)C(=O)C=C2C=C(c3ccc(C#N)cc3)OC=C2C1=O (centres undefined)	/	9.1%	-0.2%	-11.6%	-2.0%	5.62µM*
Cc1cc(C(=O)Nc2sc3c(c2C#N)CCCC3)no1	?	?	?	?	?	35.5µM*
NC(Cc1ccc(C(F)(F)F)cc1)c1csc(Nc2cc(NCc3ccco3)ncn2)n1 (centres undefined)	/	/	/	16.4µM*	20.6µM*	?
COc1ccc(/C=C/C(=O)Nc2nc3n(n2)C(c2ccccc2)C=C(c2ccc(Cl)cc2)N3)cc1 (centres undefined)	/	/	/	?	?	-5.7%
O=C1CC(c2noc(-c3ccc(-c4ccccc4)cc3)n2)CN1c1ccc(F)cc1 (centres undefined)	/	/	/	/	/	26.6%
COc1ccccc1N1CCN(S(=O)(=O)c2cccs2)CC1	?	6.8%	8.2%	-14.3%	-25.9%	-11.4%
Cc1ccc(-c2csc3ncnc(N4CCN(C(=O)c5ccco5)CC4)c23)cc1	16.4µM*	/	/	?	?	?
Nc1ccccc1Nc1nc2ccccc2[nH]1	6.9%	-8.7%	9.2%	25.9µM*	?	-15.4%
CCCOc1ccc(CCCN=C(N)N)cc1Cl	13µM*	31.6%	-7.4%	2.06µM*	2.06µM*	?
CCCN(CC1CCOC1)C(=O)NCCc1ccccc1 (centres undefined)	/	/	/	/	/	47.3%
CNC(C)c1cccs1 (centres undefined)	/	/	/	/	/	-22.5%
Cc1nnc(SCCn2c(N3CCC(Cc4ccccc4)CC3)nc3c2c(=O)[nH]c(=O)n3C)s1	9.2µM*	18.9%	-7.1%	16.4µM*	?	/
O=C(NCc1ccnc2[nH]ccc12)c1ccc(C(F)(F)F)cc1	/	/	/	/	/	4.2%[176 µM]
CCOc1ccccc1NC(=O)C(Cc1ccccc1)NS(=O)(=O)c1ccc(Br)s1 (centres undefined)	/	/	/	?	23.1µM*	-14.9%
COc1ccc(CCNC(=O)CSc2nc(-c3ccccc3C)nc3cc(=O)[nH]n23)cc1OC	/	/	/	/	/	2.3%
O=C(Nc1cccc(Cl)c1)c1cc(S(=O)(=O)N2CCCc3ccccc32)ccc1F	/	/	/	4.11µM*	10.3µM*	?
Cc1oc(-c2ccoc2)nc1CN(CC1CCC(=O)N1)C(C)C (centres undefined)	12.1%	-11.4%	-5.5%	-5.1%	9.1%	0.0%
Cc1ccc(C)c(S(=O)(=O)c2nnn3c2nc(Nc2ccc(C)c(C)c2)c2sccc23)c1	/	/	/	-12.7%	-0.4%	-16.7%
Cc1cccc(OCC(=O)Nc2cc(S(=O)(=O)N3CCOCC3)ccc2N2CCCC2)c1C	?	/	/	16.4µM*	?	7.2%
C=CCn1c(SCCC)nc2c1c(=O)n(C)c(=O)n2C	/	/	/	/	/	-18.8%
SMILES	ELG1 DNA repair	RORg inh	Gal4-VP16 FLuc	TDP1 cell noCPT	TDP1 cell CPT	ALOX12 inh
CN(C)CCN1CC2(CCCN(C(=O)CN(C)c3ccccc3)C2)CCC1=O (centres undefined)	/	/	/	/	/	22.0%
CCNC(=O)N1CC2CC(C1)[C@H]1CCCC(=O)N1C2 (some centres undefined)	/	/	/	/	/	40.3%
COc1ccc(C(=O)NC(=S)NCc2ccco2)cc1Br	-8.2%	3.55µM*	6.31µM*	?	?	22.4µM*
Cn1c(N2CCN(C(=O)NCc3ccccc3)CC2)nc2ccccc21	0.3%	9.4%	-3.1%	-20.6%	?	-20.7%
CC1=C(c2ccc(C)cc2)S(=O)(=O)NC1=NCc1ccccc1Cl	/	/	/	20.6µM*	23.1µM*	?
Nc1nc(CC(=O)N2CCCC(CNC(=O)c3ccc(F)cc3)C2)cc(=O)[nH]1 (centres undefined)	/	/	/	/	/	1.3%
COCCn1nnnc1C(c1cc2cc(C)ccc2[nH]c1=O)N1CCCCCC1 (centres undefined)	-1.9%	0.4%	-9.1%	-14.7%	-11.2%	/
CCCCC(=O)Nc1nc(-c2ccc(S(=O)(=O)N3CCOCC3)cc2)cs1	?	32.5%	-20.0%	18.4µM*	?	-12.0%
C[C@@H](C(=O)O)c1ccc(N2Cc3ccccc3C2=O)cc1	/	1.12µM*	2µM*	/	/	/
CCOc1ccc(S(=O)(=O)NCc2cccnc2)cc1NC(=O)c1ccccc1	/	/	/	-15.4%	-14.8%	-9.5%
C#Cc1cccc(Nc2nc(NCCOC)nc3ccsc23)c1	/	/	/	20.6µM*	16.4µM*	-51.9%
O=C(CSc1nc2cc3ccccc3cc2[nH]1)Nc1ccc(F)cc1	/	-4.7%	-18.8%	23.1µM*	?	-28.4%
CCC(=O)c1ccc(OCC(=O)OCC(=O)c2cc(C)n(C)c2C)cc1	9.2%	0.891µM*	1.26µM*	5.3%	2.9%	-18.7%
COc1ccc(Nc2c3c(nc4ccc(C)cc24)CCC3)cc1	-4.3%	-39.0%	11.5%	?	?	5.9%
COc1ccc(CNS(=O)(=O)NCc2ccc(OC)c(OC)c2)cc1	?	?	-29.8%	?	?	-6.7%
COc1ccc(-c2cc(C(F)(F)F)nc(SCC(=O)N3CCOCC3)n2)cc1OC	8.2µM*	?	-17.6%	?	-18.1%	-1.8%
Cc1ccc(C(=O)Nc2ccc(-c3nc4ccccc4s3)cc2)c(C)c1	/	/	/	/	/	25.3%

Screening data from PubChem.
